The text below walks through data of PubChem BioAssay (NCI).

Test in all cases: NCI-60 one-dose screen, 48 h (100 = growth as untreated, 0 = no growth, -100 = all killed)
Experiment [1] concerns HT29 colon. As to conditions: 10 µM unless noted.
Experiment [2] deals with SNB-75 CNS. As to conditions: 10 µM unless noted.
For experiment [3], the system named is SNB-19 CNS. As to conditions: 10 µM unless noted.
The subject of experiment [4] is U251 CNS. As to conditions: 10 µM unless noted.
Experiment [5] relates to PC-3 prostate. The conditions noted are these: 10 µM unless noted.
The test system of experiment [6] is UACC-62 melanoma. The conditions noted are these: 10 µM unless noted.
The subject of experiment [7] is SK-MEL-28 melanoma. The conditions noted are these: 10 µM.
Experiment [8] deals with SK-MEL-2 melanoma. The conditions noted are these: 10 µM unless noted.
Experiment [9] has as its system EKVX NSCLC. As to conditions: 10 µM unless noted.
The test system of experiment [10] is SN12C renal. The conditions noted are these: 10 µM unless noted.
The subject of experiment [11] is UO-31 renal. The conditions noted are these: 10 µM unless noted.
Experiment [12] deals with TK-10 renal. As to conditions: 10 µM unless noted.
The subject of experiment [13] is ACHN renal. The conditions noted are these: 10 µM unless noted.
Experiment [14] concerns CAKI-1 renal. As to conditions: 10 µM unless noted.
Experiment [15] relates to A498 renal. The conditions noted are these: 10 µM unless noted.
In experiment [16] the test system is CCRF-CEM leukemia. The conditions noted are these: 10 µM unless noted.
Experiment [17] concerns MOLT-4 leukemia. The conditions noted are these: 10 µM unless noted.
The test system of experiment [18] is LOX IMVI melanoma. As to conditions: 10 µM unless noted.
Experiment [19] relates to SR leukemia. The conditions noted are these: 10 µM unless noted.
Experiment [20] deals with SK-MEL-5 melanoma. As to conditions: 10 µM unless noted.

About 83,000 compounds went through this panel and 20% of them were active in at least one assay; those are over-represented in the sample as a whole.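 Treatment: one concentration, 48 hours, 96-well format. Scoring: percent growth, with anything below 10 considered active.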 Unmarked numbers belong to inactive results. Activity calls are given as the source filed them.

As for `O=c1oc2ccc(I)cc2c(=O)n1-c1ccc(I)cc1F`, the growth in [1] was 28.3%; in experiment [2], -22.6% (active); in experiment [3] it was 21.2%; in [4], 1.81% (active); in experiment [5] it was 3.97% (active); in experiment [6], -28.6% (active). Besides, the growth is -4.19% (active) in experiment [7]; -29.7% (active) in experiment [8]; 9.77% (active) in experiment [9]; 4.52% (active) in experiment [10]; 8.63% (active) in experiment [11]; 11.3% in [12]. For the same compound, the growth is 4.07% (active) in [13]; -20.2% (active) in [14]; -73.3% (active) in experiment [15]; 6.91% (active) in experiment [16]; -35.6% (active) in experiment [17].

Take `COc1ccccc1C(=O)/C=C/c1ccccc1`: the growth was 56.6% in [1]; 88.5% in experiment [2]; 82.8% in experiment [3]; 43.8% in [4]; 75.3% in [5]; 85.2% in experiment [6]. Moreover, the growth in experiment [18] is 76.2%; in experiment [7], 105%; in [8], 104%; in experiment [9], 97.8%; in experiment [10], 83.5%; in experiment [11], 73.4%. The growth is 90.5% in experiment [13]; 90.4% in [14]; 98.8% in experiment [15]; 46.3% in [16]; 81.1% in [17]; 43.1% in experiment [19].

Regarding `O=C1c2cc(I)ccc2Oc2cc([N+](=O)[O-])ccc2N1c1ccc(Cl)cc1F`, the growth in [1] is 83.9%; in [2], 75.4%; in experiment [3], 90.5%; in [4], 79.3%; in [5] it was 78.7%; in experiment [6] it was 76.8%. Besides, the growth in experiment [18] was 86.7%; in experiment [7], 97.3%; in experiment [8], 85.4%; in experiment [9] it was 93.5%; in experiment [10], 90.8%; in [12] it was 120%. For the same compound, the growth in experiment [13] is 90.3%; in experiment [14], 63.9%; in experiment [15] it was 91.4%; in [16] it was 76.8%; in experiment [17] it was 56.6%.

Regarding `CC/C=C\C[C@H](O)C/C=C1/C(=O)C=C[C@@H]1C/C=C\CCCC(=O)OCCS(=O)(=O)c1ccccc1`, the growth in [1] is 45.1%; in [2], 111%; in experiment [3] it was 56.2%; in experiment [4] it was 16.3%; in experiment [5] it was 63.4%; in experiment [6] it was 16.1%. In addition, the growth in experiment [18] was -34.1% (active); in [7], 73.9%; in experiment [8] it was 72%; in experiment [9], 104%; in experiment [10], 37.3%; in [11], 70.4%. Besides, the growth is 104% in experiment [12]; 86.3% in experiment [13]; 65.4% in [14]; 115% in [15]; 5.02% (active) in [16]; 8.02% (active) in [17]. For the same compound, the growth in experiment [19] is 8.55% (active).

`Clc1ccc(Nc2scc3[n+]2CCC3)cc1`: the growth in [1] is 106%; in experiment [2], 94.3%; in [3], 98.4%; in experiment [4], 98%; in [5] it was 89.2%; in experiment [6], 87.3%. Moreover, the growth is 102% in [18]; 100% in experiment [7]; 106% in experiment [8]; 60.3% in experiment [9]; 98.2% in experiment [10]; 81.3% in experiment [11]. Besides, the growth in experiment [12] is 111%; in experiment [13], 104%; in experiment [14], 84.8%; in [15], 82.5%; in [16] it was 95.8%; in experiment [17], 94.6%. Also, the growth in [19] was 113%.

In the case of `COc1cccc(C2=NN3C(C2)c2ccccc2OC3c2ccc(/C=C3\SC(=O)NC3=O)cc2)c1` (stereo unspecified), the growth in [1] is 111%; in experiment [2], 95%; in [3], 105%; in experiment [4] it was 102%; in experiment [20], 91.8%; in experiment [6] it was 104%. Further, the growth is 70.5% in [18]; 104% in experiment [7]; 97.8% in experiment [8]; 85.4% in [9]; 101% in experiment [10]; 73.2% in experiment [11]. The growth is 98.7% in experiment [13]; 96.4% in [14]; 88.6% in experiment [15]; 97.1% in experiment [16]; 96.9% in experiment [17]; 120% in experiment [19].

On to `O=C(CN1C(=O)/C(=C\c2ccc(Cl)cc2)SC1=S)Nc1ncc(Cc2ccc(Cl)cc2)s1`, for which the growth in experiment [1] was 110%; in experiment [2], 88.6%; in experiment [3], 102%; in experiment [4] it was 100%; in [20], 95.7%; in [6] it was 99.9%. For the same compound, the growth in experiment [7] was 106%; in experiment [8] it was 105%; in [9], 96.5%; in experiment [10], 104%; in experiment [11], 80.8%; in [12], 111%. Besides, the growth is 103% in experiment [13]; 88.1% in [14]; 115% in [15]; 106% in experiment [16]; 106% in [17]; 116% in experiment [19].

Turning to `NCCCNc1nc2ccccc2c2c(=O)c3cc(F)ccc3sc12`, the growth was -50.9% (active) in experiment [1]; 25% in experiment [2]; 44.4% in experiment [3]; 18.9% in experiment [5]; 76.4% in experiment [20]; -76.1% (active) in [6]. Further, the growth in experiment [18] is -92.1% (active); in experiment [7], 0.2% (active); in experiment [8], 50.6%; in experiment [9] it was 35.6%; in [10] it was 41.7%; in [11] it was 23%. Further, the growth in experiment [12] is -46.6% (active); in [13] it was -66.7% (active); in experiment [14], 33.8%; in [15], 20.5%; in experiment [16] it was 0.338% (active); in experiment [17], -35% (active).

On to `Cc1cccc(NC(=O)c2sc3nc4c(cc3c2N)CCCC4)c1C`, for which the growth in experiment [1] was 2.81% (active); in experiment [2], 10.8%; in experiment [3] it was 26.2%; in [4], 15.1%; in [5], 21.2%; in [6], 38.7%. Also, the growth in experiment [7] was 68.5%; in [8], 49.1%; in experiment [9], 45.4%; in [10], 38.9%; in [11] it was 50.6%; in experiment [12], 65.4%. Further, the growth is 41.3% in [13]; 34.8% in experiment [14]; 4.01% (active) in experiment [15]; 7.79% (active) in experiment [16]; 19.3% in experiment [17].
